In all, about 69,000 compounds went through this assay and about 8,600 (12%) showed an effect of 50% or more. The list comes from a sample in which strong results are over-represented; it also holds similar structures and randomly drawn compounds.

The experiment concerns Plasmodium berghei. In words: Screen against P. berghei liver stage (PbLuc), transformed with Luciferase, at 10uM. It is filed as functional, HepG2. As to conditions: tested at 10 uM.
On to `CCc1cnc(CNC(=O)NC2CCN(C3CCCC3)CC2)s1`, for which the INHIBITION is given as -104%.

As for `COCCC(=O)N1CCC2(CCN(Cc3cccc(F)c3)CC2)CC1`, the INHIBITION was found to be 45.1%.

On to `COc1ccccc1CN(CCCn1ccnc1)CC1CCOC1` (stereo not drawn), for which the INHIBITION was determined as 43.4%.

For `CCc1ncnc(N2CCOCC2C(N)=O)c1F` (stereo not drawn), the INHIBITION worked out at -4.95%.

Turning to `Cc1nc(CN2CCCC(NCc3cccc4ccccc34)C2)no1` (stereo not drawn), the INHIBITION was -18.8%.

On to `Cc1nc(N2C[C@H]3CNC[C@H]3C2)c2sccc2n1`, for which the INHIBITION is given as 55.6%.

With `CCOC(=O)N1CCN(c2nc(C)ncc2CC)CC1`, the INHIBITION was determined as 47.1%.

As for `O=C(NCC1CC1)C1=NOC2(CCN(Cc3ccc(Cl)c(F)c3)C2)C1` (stereo not drawn), the INHIBITION is recorded as 38.5%.

Turning to `CN(Cc1ccncc1)C1COC2(CCN(Cc3nccn3C)CC2)C1` (stereo not drawn), the INHIBITION is recorded as 73%.

As to `Cc1ccc(C(=O)N2CCC3(CC2)CN(c2ccccn2)CCO3)cc1`, the INHIBITION was 49.7%.

Turning to `CC(O)CNC(=O)Nc1ccc(Br)cc1Br` (stereo not drawn), the INHIBITION is on record as 29.1%.

For `CCOc1ccc(CSC(C)c2nc(C)no2)nc1` (stereo not drawn), the INHIBITION is listed as 60.2%.

Take `Cc1cccc(CNc2ccc(C(=O)N3CCC(CO)CC3)cc2)c1`: the INHIBITION is 38.3%.

On to `CCc1ccc(C2c3nc[nH]c3CCN2Cc2nccn2CC)nc1` (stereo not drawn), for which the INHIBITION is 29.3%.

`COc1ccc(C(C)NC(=O)Cn2ccc(=O)n(C)c2=O)cc1OC` (stereo not drawn): the INHIBITION was determined as 31.9%.

Turning to `CNc1ccc(CC2CCCN(C(=O)c3cnccn3)C2)nn1` (stereo not drawn), the INHIBITION turned out to be 32.3%.

Turning to `CC1CN(CC(=O)Nc2ccncc2)CCN1c1nccs1` (stereo not drawn), the INHIBITION was 21.6%.

`CC(=O)N1CC2(CCCN2Cc2ccc(Cl)cc2)Cc2ccccc21` (stereo not drawn): the INHIBITION is listed as 46.6%.

Take `CCC(=O)N1CCN(Cc2cc(-c3ccncc3)nn2C)CC1`: the INHIBITION is reported as 19.3%.

For the compound `O=C(Cc1ccc2c(c1)CCCC2)NCCNc1cnccn1`, the INHIBITION was found to be 31.9%.

Turning to `Cc1noc(-c2ccc(N3CCN(Cc4ncccc4C)CC3)nc2)n1`, the INHIBITION is given as 17.1%.

Turning to `Cn1ccc(C(=O)NCCOc2ccc3c(c2)CCC3)cc1=O`, the INHIBITION turned out to be -15.5%.

With `CCN(CC)S(=O)(=O)c1csc(C(=O)N2CCC(C(N)=O)CC2)c1`, the INHIBITION was found to be 49.9%.

Take `O=C(Nc1cnc(N2CCOCC2)nc1)c1ccc(C(F)(F)F)cc1`: the INHIBITION was found to be 77.9%.

For `CN1CCOC(C(=O)Nc2ccc3c(c2)nc(C2CC2)n3C)C1` (stereo not drawn), the INHIBITION worked out at 60.8%.

For `Cc1cc(-c2cc3nc(C)c(C)c(NCC4COCCO4)n3n2)no1` (stereo not drawn), the INHIBITION is listed as 8.57%.

With `O=C(C1CCC1)N1CCN(c2snc3ccccc23)CC1`, the INHIBITION is 32.8%.

For the compound `O=C(c1cccnc1N1CCOC(c2ccc(Cl)cc2)C1)N1CCCC1` (stereo not drawn), the INHIBITION is given as 45.1%.

With `COc1ccc2cccc(CC(=O)NCCCc3n[nH]c(C)n3)c2c1`, the INHIBITION is -6.97%.

`Cc1nn(C)c(N(C)C)c1CNCc1ccc(OCC(N)=O)cc1`: the INHIBITION is 3.45%.

As for `O=C(NCC1CC1)C1=NOC2(CCN(S(=O)(=O)Cc3ccccc3)C2)C1` (stereo not drawn), the INHIBITION worked out at 22.5%.

Consider `Cc1cnc(N2CCCC(O)C2)nc1-c1ccnn1C` (stereo not drawn), for which the INHIBITION is reported as 16.6%.

Take `CC(C)(C)C(=O)N1C[C@H](c2ccsc2)[C@H]2CN(Cc3cccs3)CC[C@H]21`: the INHIBITION is 54.6%.

With `Cc1nc(N(C)C2CCCCC2)ncc1C(C)NC(=O)c1cscn1` (stereo not drawn), the INHIBITION came out at 59.2%.

Turning to `Cn1nc(COc2cncnc2)c2c1CCN(Cc1ccco1)C2`, the INHIBITION is given as 63.5%.

`O=C(Cc1cccc(F)c1)N1C[C@H]2CN(Cc3cccnc3)C[C@H]2C1`: the INHIBITION stood at 0.112%.

On to `O=C(CCn1cccn1)NCCOc1cccc(Cl)c1`, for which the INHIBITION is on record as 54.4%.

`CCS(=O)(=O)CCSc1ccc(Br)cc1`: the INHIBITION is on record as -59.8%.

As to `Cc1nc(NC(=O)C(C)n2ncc(Br)c2C)sc1C` (stereo not drawn), the INHIBITION was 21.5%.

Take `O=c1[nH]c2nc(N3CCCC3)ncc2c(=O)n1-c1cccc(F)c1`: the INHIBITION worked out at 2.69%.

Regarding `c1cnc(-c2nc(CN3CCC(c4ccn[nH]4)CC3)cs2)nc1`, the INHIBITION turned out to be 12.8%.

Take `Cc1ccc(N2CCC3(CCN(C(=O)c4ccsc4)C3)CC2)nn1`: the INHIBITION was 36.4%.

On to `CC(C)c1nc(CN(C)C2CCN(CCNS(C)(=O)=O)C2)no1` (stereo not drawn), for which the INHIBITION came to 53.3%.

`COc1cccc(CN(C)Cc2cccc(C#N)c2)c1OC`: the INHIBITION was -3.19%.

Take `CC(C)(C)OC(=O)N1CCC(C(=O)NCCNc2ncccn2)CC1`: the INHIBITION is recorded as -33.9%.

For `Cc1ncsc1CCN(C)Cc1ccc(Br)o1`, the INHIBITION is recorded as 47.1%.

As for `Cc1cc(N(C)CCCn2cccn2)nc(-c2cccnc2)n1`, the INHIBITION was -37.2%.

In the case of `CN(C)S(=O)(=O)c1ccc(=O)n(CC2CCCO2)c1` (stereo not drawn), the INHIBITION was found to be -28.9%.

As to `Cc1cc(C(F)(F)F)nn1CCNC(=O)C(C)n1ccnc1C(C)C` (stereo not drawn), the INHIBITION is recorded as 85.5%.

On to `CCN(Cc1cccc2c1OCO2)C(=O)Nc1ccncc1`, for which the INHIBITION is reported as 46.5%.

`O=C1CC(c2ccc(O)cc2)c2c(n3ccsc3nc2=O)N1` (stereo not drawn): the INHIBITION is 2.66%.

In the case of `Cc1cc(C)c(S(N)(=O)=O)cc1C(=O)NCC1Cc2ccccc2O1` (stereo not drawn), the INHIBITION is given as -9.82%.

With `CCN1Cc2cc3c(cc2NCCC1=O)OCO3`, the INHIBITION worked out at 64.6%.

For the origin of these results see ChEMBL document CHEMBL4513216, “Probing the Open Global Health Chemical Diversity Library for Multistage-Active Starting Points for Next-Generation Antimalarials” (ACS Infect Dis, 2020).
